According to PubChem BioAssay (EPA / NIEHS):
Records with an inconclusive call do not appear. Active and inactive are the calls of the source. Rule for the calls, unless noted: active = hit-call score of the fitted dose curve at least 0.9, where 1 is the maximum; inconclusive = response in the unintended direction; inactive = score below 0.9.

Key:
[1] = target: Glucocorticoid receptor (Homo sapiens) (UniProt P04150); assay: ATG_GR_TRANS: Attagene TRANS-FACTORIAL HepG2 Assay for human Glucocorticoid Receptor (GR) (AID 2282978); conditions: HepG2 Attagene TRANS GR reporter, mRNA transcription;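 note: activators score as hits since higher reporter transcript over DMSO is fitted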
Outline: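 Measurement of GAL4-UAS-driven reporter mRNA in human HepG2 liver cells 24 h post-dosing, using RT-PCR with fluorescent labelling and capillary electrophoresis; the transfected constructs report exogenous NR-GAL4 chimera activity, fitted upward against DMSO.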

[2] = target: Oxysterols receptor LXR-alpha (Homo sapiens) (UniProt Q13133); assay: ATG_LXRa_TRANS: Attagene TRANS-FACTORIAL HepG2 Assay for human Liver X Receptor alpha (LXRa) (AID 2282980); conditions: HepG2 Attagene TRANS reporter, LXRa transactivation
Outline: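 In this multiplexed TRANS system, compounds act on HepG2 cells carrying GAL4-UAS reporter units and a receptor-GAL4 fusion for 24 h. Induced reporter RNA is amplified, fluorescently labelled and sized by capillary electrophoresis, with DMSO as baseline.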

[3] = ATG_M_32_TRANS: Attagene TRANS-FACTORIAL HepG2 Assay for M32 Transcription Factor (Internal Marker) (AID 2282984); conditions: HepG2 Attagene TRANS M32 internal marker reporter;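 note: transcript level of a background control reporter unit measured by RT-PCR and capillary electrophoresis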
Outline: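 Fluorescence-detected mRNA induction, HepG2 liver cells, 24 h after dosing. Multiple GAL4-UAS reporter units introduced by transient transfection; background-control endpoint analysed for gain of signal against DMSO.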

[4] = target: Transcriptional activator Myb (Homo sapiens) (UniProt P10242); assay: ATG_Myb_CIS: Attagene CIS-FACTORIAL HepG2 Assay for human Myeloblastosis (Myb) Proto-Oncogene Transcription Factor (AID 2282986; active = hit-call score of the fitted dose curve at least 0.9, where 1 is the maximum; inactive = score below 0.9); conditions: HepG2 Attagene CIS-FACTORIAL Myb reporter transcription; actives raise or lower the signal
Outline: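 Fluorescence signals from capillary electrophoresis of RT-PCR-amplified reporter cDNA give the read-out. Cells: HepG2 transfected with multiple cis-regulated reporter units. Exposure lasts 24 hours; DMSO defines baseline for gain or loss of signal.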

[5] = target: Nuclear respiratory factor 1 (Homo sapiens) (UniProt Q16656); assay: ATG_NRF1_CIS: Attagene CIS-FACTORIAL HepG2 Assay for human Nuclear Respiratory Factor 1 (NRF1) Orphan Gene (AID 2282987; active = hit-call score of the fitted dose curve at least 0.9, where 1 is the maximum; inactive = score below 0.9); conditions: HepG2 NRF1 cis-element reporter, Attagene multiplex; actives raise or lower the signal
Outline: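 Transcriptional reporter readout, one component of a 52-endpoint multiplexed HepG2 panel. Exposure 24 h; mRNA detected via RT-PCR and fluorescent capillary electrophoresis; fitting in both directions against DMSO.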

[6] = target: Bile acid receptor (Homo sapiens) (UniProt Q96RI1); assay: ATG_FXR_TRANS: Attagene TRANS-FACTORIAL HepG2 Assay for Farnesoid X Receptor (FXR) (AID 2282979); conditions: HepG2 Attagene TRANS FXR-GAL4 reporter transcription;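 note: hits raise reporter mRNA above DMSO so AC50 marks FXR activation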
Outline: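 After 24 h chemical treatment of transfected HepG2 cells, GAL4-UAS reporter transcripts driven by an exogenous FXR-GAL4 fusion were measured by RT-PCR and capillary electrophoresis. Increases over DMSO were fitted.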

[7] = target: Oxysterols receptor LXR-beta (Homo sapiens) (UniProt P55055); assay: ATG_LXRb_TRANS: Attagene TRANS-FACTORIAL HepG2 Assay for human Liver X Receptor beta (LXRb) (AID 2282981); conditions: HepG2 Attagene TRANS GAL4-LXRb reporter, mRNA
Outline: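 Liver-derived HepG2 cells transfected with Gal4-responsive reporters were dosed for 24 h. Activation was scored as rise in reporter mRNA, by RT-PCR and capillary electrophoresis, above DMSO baseline.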

[8] = ATG_M_06_TRANS: Attagene TRANS-FACTORIAL HepG2 Assay for M06 Transcription Factor (Internal Marker) (AID 2282983); conditions: HepG2 Attagene TRANS M06 internal marker reporter;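 note: reporter transcript level by RT-PCR then capillary electrophoresis fluorescence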
Outline: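 Multi-reporter-transfected HepG2, 24 h treatment; reporter transcripts quantified via RT-PCR, primer-extension labelling and CE. DMSO-normalized gain-of-signal fit.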

[9] = target: Nuclear receptor subfamily 4 group A member 2 (Homo sapiens) (UniProt P43354); assay: ATG_NURR1_TRANS: Attagene TRANS-FACTORIAL HepG2 Assay for human Nuclear Receptor Related Protein 1 (NURR1) (AID 2282985); conditions: HepG2 Attagene TRANS reporter, mRNA readout
Outline: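 Chimeric NR-Gal4 proteins were expressed in human HepG2 cells bearing GAL4-UAS reporter units, and induced reporter mRNA was quantified 24 h post-dosing by RT-PCR and capillary electrophoresis.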

[10] = target: Hepatocyte nuclear factor 4-alpha (Homo sapiens) (UniProt P41235); assay: ATG_HNF4a_TRANS: Attagene TRANS-FACTORIAL HepG2 Assay for human Hepatocyte Nuclear Factor 4 alpha (HNF4a) (AID 2282982); conditions: HepG2 HNF4a transactivation reporter, mRNA readout
Outline: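 Using HepG2 liver cells transfected with GAL4-UAS reporter units, chemical-induced mRNA increases were assessed after 24 hours. Fluorescent RT-PCR fragments were separated by capillary electrophoresis and compared with DMSO negative controls.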

Chain of Transcriptional activator Myb (Homo sapiens) (P10242 whole entry, looked up): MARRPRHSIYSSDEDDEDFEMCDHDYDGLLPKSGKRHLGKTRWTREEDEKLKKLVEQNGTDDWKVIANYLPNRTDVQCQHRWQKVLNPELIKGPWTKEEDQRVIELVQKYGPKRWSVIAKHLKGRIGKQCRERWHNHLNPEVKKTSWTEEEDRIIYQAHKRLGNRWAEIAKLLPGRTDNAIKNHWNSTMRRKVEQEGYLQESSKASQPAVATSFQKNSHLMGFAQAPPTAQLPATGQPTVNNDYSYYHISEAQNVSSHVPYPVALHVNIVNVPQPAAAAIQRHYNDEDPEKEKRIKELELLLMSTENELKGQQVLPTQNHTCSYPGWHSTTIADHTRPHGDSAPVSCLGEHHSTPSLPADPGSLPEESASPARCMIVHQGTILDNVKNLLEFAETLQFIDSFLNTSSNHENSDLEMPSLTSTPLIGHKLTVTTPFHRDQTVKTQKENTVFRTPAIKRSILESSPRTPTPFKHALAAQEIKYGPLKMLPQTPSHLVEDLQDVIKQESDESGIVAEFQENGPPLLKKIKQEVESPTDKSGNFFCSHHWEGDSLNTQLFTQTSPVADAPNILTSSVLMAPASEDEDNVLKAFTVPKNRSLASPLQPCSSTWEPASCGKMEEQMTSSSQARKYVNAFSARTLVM
Chain of Hepatocyte nuclear factor 4-alpha (Homo sapiens) (P41235 whole entry, looked up, the tested form may be a part): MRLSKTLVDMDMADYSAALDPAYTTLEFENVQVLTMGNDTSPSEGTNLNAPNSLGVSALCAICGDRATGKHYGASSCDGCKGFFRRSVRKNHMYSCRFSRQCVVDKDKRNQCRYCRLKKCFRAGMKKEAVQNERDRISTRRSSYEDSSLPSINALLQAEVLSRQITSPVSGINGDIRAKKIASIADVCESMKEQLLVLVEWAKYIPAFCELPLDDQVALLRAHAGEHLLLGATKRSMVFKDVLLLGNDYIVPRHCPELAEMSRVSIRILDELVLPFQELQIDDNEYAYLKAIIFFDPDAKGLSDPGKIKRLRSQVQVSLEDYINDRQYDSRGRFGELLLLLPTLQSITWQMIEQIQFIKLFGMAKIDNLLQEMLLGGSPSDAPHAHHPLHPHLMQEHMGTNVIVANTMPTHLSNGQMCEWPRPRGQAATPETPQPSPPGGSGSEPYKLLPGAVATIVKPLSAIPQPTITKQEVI
Chain of Bile acid receptor (Homo sapiens) (Q96RI1 whole entry, looked up, the tested form may be a part): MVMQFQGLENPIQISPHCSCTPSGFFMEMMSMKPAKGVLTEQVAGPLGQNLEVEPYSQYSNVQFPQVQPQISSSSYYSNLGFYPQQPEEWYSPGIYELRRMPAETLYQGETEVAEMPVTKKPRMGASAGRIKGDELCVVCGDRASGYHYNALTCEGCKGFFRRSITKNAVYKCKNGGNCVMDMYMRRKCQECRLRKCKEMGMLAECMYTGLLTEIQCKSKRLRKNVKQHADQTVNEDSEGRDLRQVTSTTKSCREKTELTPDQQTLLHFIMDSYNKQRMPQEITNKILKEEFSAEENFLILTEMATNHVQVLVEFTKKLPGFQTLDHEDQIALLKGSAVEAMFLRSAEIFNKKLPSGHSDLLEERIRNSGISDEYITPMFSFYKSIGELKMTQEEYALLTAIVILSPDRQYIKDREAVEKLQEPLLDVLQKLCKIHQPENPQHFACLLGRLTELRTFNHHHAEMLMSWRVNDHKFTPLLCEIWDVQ
Chain of Nuclear receptor subfamily 4 group A member 2 (Homo sapiens) (P43354 whole entry, looked up, the tested form may be a part): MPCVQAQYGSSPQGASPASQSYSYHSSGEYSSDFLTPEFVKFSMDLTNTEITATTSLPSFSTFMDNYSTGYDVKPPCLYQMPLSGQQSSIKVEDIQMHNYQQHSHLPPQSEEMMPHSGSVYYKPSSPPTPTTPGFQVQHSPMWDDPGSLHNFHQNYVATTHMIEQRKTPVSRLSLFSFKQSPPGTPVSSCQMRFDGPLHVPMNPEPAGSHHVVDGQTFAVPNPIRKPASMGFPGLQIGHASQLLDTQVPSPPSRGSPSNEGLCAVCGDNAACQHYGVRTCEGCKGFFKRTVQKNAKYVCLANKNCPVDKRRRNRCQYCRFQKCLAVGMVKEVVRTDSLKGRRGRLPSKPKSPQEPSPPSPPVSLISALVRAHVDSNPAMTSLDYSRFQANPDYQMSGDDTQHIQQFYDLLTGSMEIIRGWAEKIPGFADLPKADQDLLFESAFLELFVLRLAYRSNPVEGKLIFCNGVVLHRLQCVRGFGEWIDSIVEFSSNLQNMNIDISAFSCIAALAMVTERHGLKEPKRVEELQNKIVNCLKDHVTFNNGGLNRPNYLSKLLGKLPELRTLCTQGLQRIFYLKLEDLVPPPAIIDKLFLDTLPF
Chain of Nuclear respiratory factor 1 (Homo sapiens) (Q16656 whole entry, looked up): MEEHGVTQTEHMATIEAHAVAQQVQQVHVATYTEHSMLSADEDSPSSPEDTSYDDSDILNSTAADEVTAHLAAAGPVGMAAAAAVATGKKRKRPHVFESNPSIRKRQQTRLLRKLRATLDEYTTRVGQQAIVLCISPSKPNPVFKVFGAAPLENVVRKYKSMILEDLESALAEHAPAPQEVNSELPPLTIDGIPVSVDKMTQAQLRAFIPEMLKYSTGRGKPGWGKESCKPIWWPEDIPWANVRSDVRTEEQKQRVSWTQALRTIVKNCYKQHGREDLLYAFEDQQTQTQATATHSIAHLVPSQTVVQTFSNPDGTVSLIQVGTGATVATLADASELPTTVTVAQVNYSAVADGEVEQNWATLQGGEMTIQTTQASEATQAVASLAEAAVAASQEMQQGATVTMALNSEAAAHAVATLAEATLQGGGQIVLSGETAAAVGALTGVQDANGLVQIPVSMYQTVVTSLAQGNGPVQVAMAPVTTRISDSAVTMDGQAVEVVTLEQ
Chain of Oxysterols receptor LXR-alpha (Homo sapiens) (Q13133 whole entry, looked up, the tested form may be a part): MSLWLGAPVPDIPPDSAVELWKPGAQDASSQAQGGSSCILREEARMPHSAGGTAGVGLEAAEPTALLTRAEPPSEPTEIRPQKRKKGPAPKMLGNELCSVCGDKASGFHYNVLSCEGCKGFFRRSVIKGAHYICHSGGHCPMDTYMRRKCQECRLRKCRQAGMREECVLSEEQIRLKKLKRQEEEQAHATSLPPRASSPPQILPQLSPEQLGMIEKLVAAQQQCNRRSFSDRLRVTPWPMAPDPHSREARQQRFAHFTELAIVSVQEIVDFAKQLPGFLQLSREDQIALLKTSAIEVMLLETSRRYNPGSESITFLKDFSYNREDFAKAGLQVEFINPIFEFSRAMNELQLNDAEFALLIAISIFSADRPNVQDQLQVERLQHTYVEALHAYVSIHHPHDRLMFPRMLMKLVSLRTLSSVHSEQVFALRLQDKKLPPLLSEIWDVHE
Chain of Oxysterols receptor LXR-beta (Homo sapiens) (P55055 whole entry, looked up, the tested form may be a part): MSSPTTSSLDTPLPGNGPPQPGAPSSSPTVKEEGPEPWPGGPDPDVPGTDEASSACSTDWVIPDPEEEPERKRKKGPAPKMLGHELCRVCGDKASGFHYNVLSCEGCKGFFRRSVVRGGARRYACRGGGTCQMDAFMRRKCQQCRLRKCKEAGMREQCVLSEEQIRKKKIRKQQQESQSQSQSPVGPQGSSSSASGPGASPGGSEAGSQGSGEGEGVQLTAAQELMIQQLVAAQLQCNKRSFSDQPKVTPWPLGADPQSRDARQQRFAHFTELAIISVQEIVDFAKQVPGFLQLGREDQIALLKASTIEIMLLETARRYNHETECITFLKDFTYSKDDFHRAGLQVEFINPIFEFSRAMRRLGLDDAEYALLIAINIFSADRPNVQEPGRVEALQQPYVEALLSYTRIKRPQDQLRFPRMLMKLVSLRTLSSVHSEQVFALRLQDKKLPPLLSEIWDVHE
Chain of Glucocorticoid receptor (Homo sapiens) (P04150 whole entry, looked up, the tested form may be a part): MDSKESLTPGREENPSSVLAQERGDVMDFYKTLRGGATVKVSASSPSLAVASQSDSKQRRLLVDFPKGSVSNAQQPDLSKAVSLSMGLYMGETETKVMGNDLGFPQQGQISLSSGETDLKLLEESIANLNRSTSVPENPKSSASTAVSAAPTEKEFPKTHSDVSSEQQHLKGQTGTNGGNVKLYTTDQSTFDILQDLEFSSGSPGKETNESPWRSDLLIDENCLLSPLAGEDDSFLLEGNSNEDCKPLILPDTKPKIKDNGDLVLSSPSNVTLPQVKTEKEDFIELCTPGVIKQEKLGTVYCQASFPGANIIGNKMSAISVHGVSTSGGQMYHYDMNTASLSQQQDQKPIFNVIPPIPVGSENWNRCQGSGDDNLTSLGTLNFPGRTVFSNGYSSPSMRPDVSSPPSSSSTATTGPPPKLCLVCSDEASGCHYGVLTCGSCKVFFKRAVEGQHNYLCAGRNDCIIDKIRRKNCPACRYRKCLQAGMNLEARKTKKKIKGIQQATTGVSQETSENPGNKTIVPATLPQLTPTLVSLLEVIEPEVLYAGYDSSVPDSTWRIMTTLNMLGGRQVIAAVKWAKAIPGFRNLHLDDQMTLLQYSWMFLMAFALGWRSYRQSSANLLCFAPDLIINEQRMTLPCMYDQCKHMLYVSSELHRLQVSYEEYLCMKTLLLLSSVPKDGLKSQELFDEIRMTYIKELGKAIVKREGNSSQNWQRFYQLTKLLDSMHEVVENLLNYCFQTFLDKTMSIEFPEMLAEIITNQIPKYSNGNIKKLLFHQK

O=C(Oc1ccc(Br)cc1)N1CCN2CCC1CC2
outcome [1]: inactive | outcome [2]: inactive | outcome [3]: inactive | outcome [4]: inactive | outcome [5]: inactive

CC(C)(O)c1cnn2c(-c3ccc(F)c(-c4c(F)cccc4C#N)c3)cnc2n1
outcome [1]: inactive | AC50 [6]: 14.5 µM (active) | outcome [3]: inactive | outcome [4]: inactive | AC50 [5]: 8.4 µM (active)

Clc1ccc(C(c2ccc(Cl)cc2)C(Cl)(Cl)Cl)cc1
outcome [1]: inactive | outcome [7]: inactive | outcome [8]: inactive | outcome [3]: inactive | outcome [9]: inactive | outcome [4]: inactive | outcome [5]: inactive

CCCCCCCCCCCCCN1CC(C)OC(C)C1 (centres undefined)
outcome [1]: inactive | outcome [2]: inactive | outcome [8]: inactive | outcome [9]: inactive | outcome [4]: inactive | outcome [5]: inactive

C=CCc1ccc2c(c1)OCO2
outcome [1]: inactive | outcome [2]: inactive | outcome [10]: inactive | outcome [8]: inactive | outcome [3]: inactive | outcome [9]: inactive | outcome [4]: inactive | outcome [5]: inactive

O=P(OCCCl)(OCCCl)OCCCl
outcome [1]: inactive | outcome [6]: inactive | outcome [7]: inactive | outcome [10]: inactive | outcome [3]: inactive | outcome [4]: inactive | outcome [5]: inactive

CCCCCCCCOC(=O)c1ccc(C(=O)OCCCCCCCC)c(C(=O)OCCCCCCCC)c1
outcome [1]: inactive | outcome [2]: inactive | outcome [10]: inactive | outcome [9]: inactive | outcome [4]: inactive | outcome [5]: inactive

Cc1cc(N=Nc2ccccc2C)ccc1N
outcome [1]: inactive | outcome [6]: inactive | outcome [2]: inactive | outcome [7]: inactive | outcome [10]: inactive | outcome [8]: inactive | outcome [3]: inactive | outcome [9]: inactive | outcome [4]: inactive | outcome [5]: inactive

COP(=S)(OC)SCN1C(=O)c2ccccc2C1=O
outcome [1]: inactive | outcome [6]: inactive | outcome [9]: inactive | outcome [4]: inactive | outcome [5]: inactive

Nc1ccc([N+](=O)[O-])cc1
outcome [1]: inactive | outcome [6]: inactive | outcome [2]: inactive | outcome [7]: inactive | outcome [10]: inactive | outcome [8]: inactive | outcome [3]: inactive | outcome [9]: inactive | outcome [4]: inactive | outcome [5]: inactive

N#CC(Br)Br
outcome [1]: inactive | outcome [6]: inactive | outcome [2]: inactive | outcome [7]: inactive | outcome [8]: inactive | outcome [3]: inactive | outcome [4]: inactive | outcome [5]: inactive

c1ccc2c(c1)oc1ccccc12
outcome [1]: inactive | outcome [7]: inactive | outcome [8]: inactive | outcome [3]: inactive | outcome [9]: inactive | outcome [4]: inactive | outcome [5]: inactive

Nc1ccc(N=Nc2ccccc2)cc1
outcome [1]: inactive | outcome [7]: inactive | outcome [10]: inactive | outcome [3]: inactive | outcome [9]: inactive | outcome [4]: inactive | outcome [5]: inactive

OCCCl
outcome [1]: inactive | outcome [6]: inactive | outcome [2]: inactive | outcome [7]: inactive | outcome [8]: inactive | outcome [4]: inactive | outcome [5]: inactive

CCOC(=O)[C@]1(c2ccccc2)Oc2ccccc2[C@@H]1N
outcome [1]: inactive | outcome [6]: inactive | outcome [10]: inactive | outcome [9]: inactive | outcome [4]: inactive | AC50 [5]: 58.2 µM (active)

Cc1cccc(N)c1N
outcome [1]: inactive | outcome [6]: inactive | outcome [2]: inactive | outcome [8]: inactive | outcome [3]: inactive | outcome [9]: inactive | outcome [4]: inactive | outcome [5]: inactive

CCC(C)c1ccc(O)cc1 (centres undefined)
outcome [1]: inactive | outcome [6]: inactive | outcome [7]: inactive | outcome [8]: inactive | outcome [3]: inactive | outcome [9]: inactive | outcome [4]: inactive | outcome [5]: inactive

CO[C@@H]1[C@H](OC(=O)NC(=O)CCl)CC[C@]2(CO2)[C@H]1[C@@]1(C)O[C@@H]1CC=C(C)C
outcome [1]: inactive | outcome [2]: inactive | outcome [7]: inactive | outcome [10]: inactive | outcome [8]: inactive | outcome [3]: inactive | outcome [4]: inactive | outcome [5]: inactive

CC(C)COC(=O)c1ccccc1C(=O)OCC(C)C
outcome [1]: inactive | outcome [6]: inactive | outcome [8]: inactive | outcome [3]: inactive | outcome [9]: inactive | outcome [4]: inactive | outcome [5]: inactive

CCCCOC(=O)c1ccccc1C(=O)OCc1ccccc1
outcome [1]: inactive | outcome [2]: inactive | outcome [10]: inactive | outcome [8]: inactive | outcome [3]: inactive | outcome [4]: inactive | outcome [5]: inactive

Nc1ccc(Oc2ccc(N)cc2)cc1
outcome [1]: inactive | outcome [2]: inactive | outcome [8]: inactive | outcome [3]: inactive | outcome [9]: inactive | outcome [4]: inactive | outcome [5]: inactive

CCCSC(=O)N(CCC)CCC
outcome [1]: inactive | outcome [7]: inactive | outcome [10]: inactive | outcome [8]: inactive | outcome [9]: inactive | outcome [4]: inactive | outcome [5]: inactive

Oc1ccccc1Cl
outcome [1]: inactive | outcome [7]: inactive | outcome [8]: inactive | outcome [3]: inactive | outcome [9]: inactive | outcome [4]: inactive | outcome [5]: inactive

Clc1ccc(C(c2ccc(Cl)cc2)C(Cl)Cl)cc1
outcome [1]: inactive | outcome [6]: inactive | outcome [7]: inactive | outcome [8]: inactive | outcome [3]: inactive | outcome [9]: inactive | outcome [4]: inactive | outcome [5]: inactive

CCC[CH2][Sn]([Cl])([CH2]CCC)[CH2]CCC
AC50 [1]: 1.24 µM (active) | outcome [6]: inactive | outcome [7]: inactive | outcome [10]: inactive | outcome [8]: inactive | AC50 [9]: 0.0336 µM (active) | outcome [4]: inactive | outcome [5]: inactive

Nc1ccc(Cc2ccc(N)cc2)cc1
outcome [1]: inactive | outcome [6]: inactive | outcome [2]: inactive | outcome [8]: inactive | outcome [3]: inactive | outcome [4]: inactive | outcome [5]: inactive

Nc1ccc(Cl)cc1N
outcome [1]: inactive | outcome [6]: inactive | outcome [2]: inactive | outcome [7]: inactive | outcome [8]: inactive | outcome [3]: inactive | outcome [9]: inactive | outcome [4]: inactive | outcome [5]: inactive

CC(C)N(Cc1ccccc1)C(=O)C(C)(C)C
outcome [6]: inactive | outcome [9]: inactive | outcome [4]: inactive | outcome [5]: inactive

O=C(N[C@H](c1ccccc1)[C@@H]1CN2CCC1CC2)c1c(Cl)ccc(C(F)(F)F)c1Cl
outcome [6]: inactive | outcome [8]: inactive | outcome [4]: inactive | outcome [5]: inactive

c1ccc(N=Nc2ccccc2)cc1
outcome [1]: inactive | outcome [8]: inactive | outcome [4]: inactive | outcome [5]: inactive

CN(C)[C@@H]1C(=O)C(C(N)=O)=C(O)[C@@]2(O)C(=O)C3=C(O)c4c(O)cccc4[C@@](C)(O)[C@H]3C[C@@H]12
outcome [6]: inactive | outcome [2]: inactive | outcome [7]: inactive | outcome [4]: inactive | outcome [5]: inactive

O=C(O)C1C2CCC(O2)C1C(=O)O (centres undefined)
outcome [2]: inactive | outcome [7]: inactive | outcome [10]: inactive | outcome [8]: inactive | outcome [9]: inactive | outcome [4]: inactive | outcome [5]: inactive

Clc1ccccc1Cl
outcome [1]: inactive | outcome [10]: inactive | outcome [8]: inactive | outcome [4]: inactive | outcome [5]: inactive

CC(C)(OOC(C)(C)c1ccccc1)c1ccccc1
outcome [6]: inactive | outcome [2]: inactive | outcome [7]: inactive | outcome [8]: inactive | outcome [9]: inactive | outcome [4]: inactive | AC50 [5]: 63 µM (active)

CNC(=O)Oc1cccc2c1OC(C)(C)C2
outcome [2]: inactive | outcome [7]: inactive | outcome [10]: inactive | outcome [3]: inactive | outcome [9]: inactive | outcome [4]: inactive | outcome [5]: inactive

c1ccc(NNc2ccccc2)cc1
outcome [1]: inactive | outcome [10]: inactive | outcome [3]: inactive | outcome [4]: inactive | outcome [5]: inactive

O=[N+]([O-])c1ccc(Oc2ccc(Cl)cc2Cl)cc1
outcome [1]: inactive | outcome [8]: inactive | outcome [3]: inactive | outcome [9]: inactive | outcome [4]: inactive | outcome [5]: inactive
